Most compounds without a hit are left out; they make up all but 6.9% or so of the library.
SKKanGAS inh = blocks kanamycin growth of S. pyogenes SKKanGAS strain; BacTiter-Glo, 6 h; inhibition, % at 7.5 µM; actives 1.3% (n = 300,000); AID 1662;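 active = mean replicate score, as percent of positive control median, at least 50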;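 note: strain carries kanamycin resistance gene driven by streptokinase promoter and grows in 40 µg/ml kanamycin; loss of luminescence reflects streptokinase promoter inhibition or plain growth inhibition; 0% = median of DMSO wells and 100% = positive control at its reference dose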
Mdm2-MdmX inh = inhibitors of human Mdm2/MdmX interaction; O15151+Q00987; SaOS-2 split-luciferase Mdm2/MdmX complementation, luminescence; inhibition, % at 8 µM; actives 3% (n = 330,000);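 active = inhibition of at least 50% at 8 µM in the primary screen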
Target sequence (O15151 whole entry, looked up): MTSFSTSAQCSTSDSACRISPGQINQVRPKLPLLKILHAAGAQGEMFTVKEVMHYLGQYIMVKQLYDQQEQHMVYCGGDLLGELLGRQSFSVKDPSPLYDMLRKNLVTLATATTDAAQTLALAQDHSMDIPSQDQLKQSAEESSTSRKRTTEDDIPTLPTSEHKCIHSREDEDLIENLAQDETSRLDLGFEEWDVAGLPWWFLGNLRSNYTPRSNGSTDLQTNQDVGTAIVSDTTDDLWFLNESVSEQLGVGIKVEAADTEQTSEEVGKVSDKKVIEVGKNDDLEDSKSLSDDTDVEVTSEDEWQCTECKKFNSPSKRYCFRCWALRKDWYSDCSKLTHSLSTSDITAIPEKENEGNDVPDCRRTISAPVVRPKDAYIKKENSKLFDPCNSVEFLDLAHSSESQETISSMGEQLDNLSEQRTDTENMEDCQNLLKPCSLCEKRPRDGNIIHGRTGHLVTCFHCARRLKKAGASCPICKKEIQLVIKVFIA
Target sequence (Q00987 whole entry, looked up): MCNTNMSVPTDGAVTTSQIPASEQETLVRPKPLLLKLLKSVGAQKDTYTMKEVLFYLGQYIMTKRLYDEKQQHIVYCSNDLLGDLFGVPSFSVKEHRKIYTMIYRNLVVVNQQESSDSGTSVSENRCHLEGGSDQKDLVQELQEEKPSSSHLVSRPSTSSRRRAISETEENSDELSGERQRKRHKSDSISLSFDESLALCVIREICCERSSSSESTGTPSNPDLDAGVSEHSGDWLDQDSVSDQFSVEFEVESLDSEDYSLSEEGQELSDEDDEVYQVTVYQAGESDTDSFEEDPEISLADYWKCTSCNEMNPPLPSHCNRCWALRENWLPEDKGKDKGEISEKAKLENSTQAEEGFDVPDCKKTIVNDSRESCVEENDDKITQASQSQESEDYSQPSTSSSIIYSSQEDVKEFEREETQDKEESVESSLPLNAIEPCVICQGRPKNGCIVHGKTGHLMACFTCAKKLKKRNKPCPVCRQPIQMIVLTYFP
Beta cell apopt = beta cell apoptosis inhibition. INS-1E cytokine-induced death, ATP luminescence, 48 h; percent of positive-control rescue, neutral wells zero. protection from apoptosis, % (test concentration not listed). actives 0.8% (n = 300,000). AID 435005;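 active = Every replicate reaches about 75%, or at least half do and their mean reaches it too, limit read from the data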;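 note: 0% = cytokine-treated negative control wells and 100% = positive control rescue; higher means more ATP so stronger rescue from cytokine killing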
MPTP inh = permeability transition pore inhibition | isolated mouse mitochondria, Ca2+ swelling absorbance, 30 min | inhibition, % at 10 µM | actives 1.4% (n = 360,000);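 active = inhibition of 50% or more, scaled per plate between neutral and stimulator controls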;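 note: 0% = DMSO wells given calcium and 100% = 1 mM EGTA wells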
CSC inhib = blocks cancer stem cells | actives 1.1% (n = 300,000) | AID 2717 | inhibition, % at 7.5 µM | cancer stem cell-like cells viability, luminescence; in the data active = inhibition above about 75%; tested in HMLE shEcad cells
GRIN3A LBD mod = modulates the human NR3A ligand-binding domain | NR3A LBD differential scanning fluorimetry, Tm shift; 0% = protein alone, 100% = glycine-bound protein | Tm shift relative to glycine control, % at 25 µM | actives 2.5% (n = 340,000) | AID 1259313;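 active = melting temperature shift of at least 10% of the positive control shift, at one fixed dose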
MPTP counter = mitochondrial membrane potential, counter-screen | isolated mitochondria, Rhodamine 123 fluorescence | actives 78% (n = 5,000) | inhibition, % at 10 µM | shares compounds with MPTP inh; in the data active = inhibition above about 22%;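 note: 0% = DMSO vehicle and 100% = positive control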
MPTP abs DR = dose response confirmation of mitochondrial permeability transition pore inhibitors. IC50, µM. isolated mitochondria swelling, absorbance. actives 58% (n = 780). shares compounds with MPTP inh. AID 651561; in the data active = IC50 below about 20 µM
MPTP counter DR = counter-screen for mitochondrial permeability transition pore inhibitors, dose response | shares compounds with MPTP inh | isolated mitochondria counterscreen, fluorescence read-out | IC50, µM | actives 49% (n = 780) | AID 651564; in the data active = IC50 below about 80 µM
An asterisk follows results filed as active; i = inactive; ? = inconclusive; / = no result shown.

SMILES	SKKanGAS inh	Mdm2-MdmX inh	Beta cell apopt	MPTP inh	CSC inhib	GRIN3A LBD mod	MPTP counter	others
Cc1cc(O)c(C(C)C)cc1N=Nc1ccccc1C(=O)O	4.0	2.9	-1.5	76.2*	26.0	0.3	51.8*
CC(=O)Nc1ccc(C=NNc2nnc(NN=Cc3ccc(NC(C)=O)cc3)c3ccccc23)cc1	/	/	/	2.3	/	6.6	/
O=C(C[n+]1ccccc1)c1ccc(-c2ccccc2)cc1	10.5	-0.2	-0.2	0.7	30.5	1.0	/
Cc1nc2sccn2c1-c1csc(NCc2ccccc2)n1	-4.5	14.4	51.6	58.4*	-7.2	4.2	67.4*
O=C(Nc1nccs1)C1CCN(S(=O)(=O)c2ccccc2)CC1	0.3	-6.7	-2.0	1.8	-6.7	-0.1	/
Cc1cccc(Nc2nc(N)nc(CN3CCN(c4ccccc4)CC3)n2)c1	?	-3.4	-3.3	-3.3	13.1	-0.3	/
Cc1n[nH]c2ccc([N+](=O)[O-])cc2c1=O	/	/	/	1.3	/	/	/
COc1ccc(-c2noc(CCCCC(=O)N3CCN(c4cc(C)ccc4C)CC3)n2)cc1	/	49.0	/	97.0*	/	-1.0	103.7*
CCCCCC/C(C)=C1/SC(=S)NC1=O	24.4	22.1	/	83.1*	/	-11.7	75.2*
FC(F)(F)C1=Nc2cccc3cccc(c23)N1	/	13.0	/	103.0*	/	9.1	70.9*
Cc1ccccc1NC(=S)NC(NC(=O)c1ccco1)C(Cl)(Cl)Cl (centres undefined)	-3.2	23.7	-2.8	3.7	5.3	-9.7	/
CCOc1ccc2c(c1)C(NC(C)=O)C(=O)N2CCN1CCOCC1 (centres undefined)	5.8	-14.1	-2.1	-0.3	-6.2	-2.7	/
CN1C(=O)[C@@](O)(c2cn(C)c3ccccc23)c2cc(F)ccc21	/	/	/	0.5	/	/	/
CC(c1ccccc1)N1CCc2[nH]c(=S)[nH]c(=O)c2C1 (centres undefined)	1.2	16.3	-6.4	-0.5	0.8	-1.9	/
Cc1cccc(NC(=O)CSCC(=O)N(C)Cc2ccc(Cl)c(Cl)c2)c1	/	-2.6	4.0	-1.5	8.1	-5.0	/
O=C(NCc1ccco1)c1ccccc1NS(=O)(=O)c1ccc(Cl)s1	4.2	-1.8	-1.8	90.5*	-4.0	-2.9	78.9*
Nc1cc(=O)nc(SCC(=O)N(C2CCCCC2)C2CCCCC2)n1-c1ccccc1	29.0	-26.7	-2.3	64.1*	-1.2	-1.2	-11.9	MPTP abs DR=>100;MPTP counter DR=>80
Fc1ccccc1NC(=S)Nc1ccc(Br)cc1	-6.3	-8.6	-5.3	97.0*	-10.0	25.2*	94.8*
O=C(NC(c1ccc(Cl)cc1)c1c(O)ccc2ccccc12)c1ccccc1 (centres undefined)	/	/	98.3*	80.3*	107.1*	4.1	58.8*
CC(C)c1ccc(-c2csc(NC(=O)c3cccs3)c2C(=O)O)cc1	29.5	3.3	-1.1	61.7*	40.5	-3.6	56.2*
COCCN(CCOC)Cc1cc(=O)oc2cc(OC)ccc12	/	/	/	-0.3	/	/	/
COc1ccnc2c1c(=O)n(Cc1ccc(Cl)cc1Cl)c(=O)n2C	6.0	26.2	12.0	-0.4	-8.8	-2.7	/
O=S(=O)(c1ccccc1)N1CCC(O)(CSc2ccc(Cl)cc2)CC1	-4.7	37.2	32.2	98.0*	25.4	-14.1	84.4*
Fc1ccc(NC(=S)NCCc2ccc(Cl)cc2)cc1	0.8	0.3	0.6	89.3*	19.6	22.6*	89.9*
O=S(=O)(c1ccccc1)N1CCn2c(nc3ccccc32)C1	-4.9	23.8	-1.2	-0.8	-9.3	-5.5	/
SMILES	SKKanGAS inh	Mdm2-MdmX inh	Beta cell apopt	MPTP inh	CSC inhib	GRIN3A LBD mod	MPTP counter	others
c1ccc(COc2ccc(OCCCCN3CCCCC3)cc2)cc1	-0.3	-15.6	-0.5	74.1*	19.1	-0.4	-0.5	MPTP abs DR=6.71*;MPTP counter DR=19.4*
O=C(NC(NC(=S)Nc1cc(Cl)ccc1Cl)C(Cl)(Cl)Cl)c1ccco1 (centres undefined)	0.8	3.6	-0.1	81.9*	-1.1	14.1*	72.5*
CCC1Oc2ccccc2N(CC(=O)NCCCN2CCN(c3ccc(OC)cc3)CC2)C1=O (centres undefined)	-2.3	4.9	1.6	1.0	-6.7	1.5	/
CC(c1ccco1)N(C(=O)c1ccccc1NS(=O)(=O)c1cccc([N+](=O)[O-])c1)c1ccccn1 (centres undefined)	3.5	5.0	1.9	51.1*	2.5	-2.2	78.2*
CSc1ccccc1NC(=O)CSc1nnc(Cc2ccccc2)o1	4.8	6.8	-2.0	-1.4	/	-0.9	/
COc1ccc(Nc2cc(=O)n(C3CCCCC3)c(=O)[nH]2)c(OC)c1	13.0	9.0	-4.7	-5.2	-8.3	0.0	/
CC(C)CC(N)c1csc(Nc2ncccn2)n1 (centres undefined)	/	/	/	-0.1	/	/	/
CCc1nnc(NC(=O)c2ccc(Br)c(S(=O)(=O)N3CCOCC3)c2)s1	5.5	-0.1	-7.3	-0.6	-12.8	-0.7	/
Cc1cc(N=Nc2ccccc2C(=O)O)c(C)c(C)c1O	28.2	-8.4	11.7	55.9*	-2.2	-0.9	36.2*
Cc1ccc(S(=O)(=O)NNC(=O)C2CC=CCC2C(=O)O)cc1 (centres undefined)	-4.0	7.3	-0.7	55.4*	6.0	-2.7	1.8	MPTP abs DR=>100;MPTP counter DR=>80
N#CC(/C(=N/S(=O)(=O)c1cccs1)c1ccccc1)c1nc2ccccc2[nH]1 (centres undefined)	11.0	17.2	8.5	66.0*	23.4	-1.1	71.9*
Cc1noc(C)c1COC(=O)c1ccc(F)c(S(=O)(=O)N2CCOCC2)c1	/	17.5	/	-2.0	/	3.7	/
CN(Cc1nc2ccccc2c(=O)[nH]1)C(=O)c1cccc(S(=O)(=O)N2CCCCCC2)c1	/	13.4	-1.4	0.8	/	0.2	/
CCNC(=S)N(CCc1ccc(S(N)(=O)=O)cc1)C1CC(=O)N(c2ccccc2)C1=O (centres undefined)	1.2	9.4	/	-1.5	22.0	-2.7	/
COc1cc(NC(=O)CSc2ncnc3sc4c(c23)CCC(C)C4)c(C(=O)O)cc1OC (centres undefined)	8.1	-14.0	-10.0	-0.4	0.6	-1.6	/
CC(=O)c1ccc(NC(=O)c2ccc(C)c(S(=O)(=O)N3CCOCC3)c2)cc1	1.0	20.5	-2.2	0.8	0.8	-0.2	/
Fc1ccc(CCNC(=S)Nc2ccc(F)c(Cl)c2)cc1	21.9	28.1	-4.5	102.6*	45.9	34.9*	95.1*
Brc1ccc2[nH]c3c(NCc4ccccn4)ncnc3c2c1	6.3	30.3	0.1	57.4*	46.5	0.5	71.6*

Bioassay records deposited in PubChem BioAssay by several laboratories.
